Source: PubChem
KCNQ2 block: inhibitors of rat KCNQ2 potassium channel. CHO-K1 KCNQ2, FluxOR thallium flux, 20 min; hits give low values. O88943. AID 2156. B-score at 10 µM. hit rate 1.1% among 310,000;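 active means fluorescence ratio B-score at most minus 3 library SDs, with starting brightness B-score within 2 library SDs, cut at about -5.5 in these data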
KCNQ2 pot: KCNQ2 (rat) channel potentiation | CHO-K1 KCNQ2, FluxOR thallium flux fluorescence; hits give high values | B-score at 10 µM | hit rate 0.54% among 310,000 | AID 2239;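 active means fluorescence ratio B-score at least 3 SD of library B-scores, with initial fluorescence B-score within 3 of them, cut at about 5.3 in these data; same plate scores as AID 2156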;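 further: B-score of peak minus minimum over baseline fluorescence ratio after K+ and Tl+ stimulus; positive B-score means potentiation of KCNQ2 with more thallium influx and brighter signal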
Kir21 confirm: confirmation of mouse Kir2.1 potassium channel inhibitors | shares compounds with KCNQ2 pot | Kir2.1-expressing cells, FluxOR thallium flux fluorescence; hits give low values | Tl flux remaining, % of negative control (hits give low values), % at 10 µM | hit rate 41% among 2,300 | AID 2032;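 active means Primary-screen hit whose thallium flux fell at least 3 control SD below untreated wells in both duplicates, with normal baseline fluorescence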;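 further: 0% = blank wells without stimulus and 100% = stimulated no-compound controls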
HEK293 ctr: alters thallium flux in parental HEK293 cells, Kir2.1 counter-screen; FluxOR thallium flux fluorescence; 0% = unstimulated blank wells; FluxOR signal as % of negative control (100 = no effect), % at 10 µM; shares compounds with KCNQ2 pot; hit rate 19% among 2,300;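 active means dye signal at least 3 control SD above or below untreated wells in both duplicates, raw fluorescence within 3, either direction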;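 further: percent is based on the flux ratio of peak minus minimum fluorescence over baseline F0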
CHO-K1 Tl ctr: alters thallium flux in parental CHO-K1 cells, KCNQ2 counter-screen. hit rate 43% among 1,200. activity increase over 3SD of controls, % at 10 µM. FluxOR thallium flux fluorescence; zero = vehicle mean+3SD, 100% = vehicle-minus-blank window. shares compounds with KCNQ2 pot. AID 2282;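 active means signal rise of at least 3 SD above the untreated control mean, in both duplicate wells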;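 further: counter screen of KCNQ2 potentiator hits so any rise reflects channel-independent effects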
KCNQ1 pot spec: human KCNQ1 counter-target activity of KCNQ2 potentiators. shares compounds with KCNQ2 pot. CHO KCNQ1 stable, FluxOR thallium flux fluorescence; beyond 3SD, as % of vehicle-control signal. activation over 3SD threshold, % at 10 µM. hit rate 28% among 1,200;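 active means fluorescence ratio rise of at least 3 SD of vehicle wells above their mean, in both replicate wells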;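 further: 0% = vehicle mean plus 3 SD and 100% = vehicle minus unstimulated blank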
KCNQ2 pot conf: rat KCNQ2 channel potentiator confirmation | shares compounds with KCNQ2 pot | CHO-KCNQ2 cells, FluxOR thallium flux fluorescence | potentiation, less the hit threshold, % at 10 µM | hit rate 68% among 1,200;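 active means fluorescence ratio rising 3 SD or more over the vehicle control mean in both replicates, plus primary screen hit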;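 further: peak minus minimum thallium fluorescence divided by baseline after K/Tl stimulus; 0% = vehicle mean plus 3 SD and 100% = vehicle minus unstimulated blank difference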
Kir2-1 sel: mouse Kir2.1 off-target activity of KCNQ2 potentiators | shares compounds with KCNQ2 pot | HEK293 Kir2.1, FluxOR thallium flux fluorescence | activity over 3SD threshold, % at 10 µM | hit rate 2% among 1,200 | AID 2345;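 active means fluorescence ratio rise of at least 3 SD above the vehicle-control mean, seen in both replicates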;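 further: 0% = vehicle mean plus 3 SD and 100% = vehicle minus no-stimulus blank window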
KCNQ2 W236L pot: potentiates the retigabine-insensitive rat KCNQ2 W236L mutant channel | shares compounds with KCNQ2 pot | CHO KCNQ2-W236L, automated patch clamp current | current increase over 3SD of negative controls (%), hits give high values, % at 25 µM | hit rate 10% among 940;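 active means current increase at least 3 SD of the untreated controls above them in both duplicate recordings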
* = called active by the depositor; i = inactive; . = not tested or not shown. The list is not random: actives were taken first. Their share in the collection is about 1.6%.

SMILES | KCNQ2 block | KCNQ2 pot | Kir21 confirm | HEK293 ctr | others
NC(=O)N/N=C/c1coc2ccc3ccccc3c2c1=O | i | 1.3 | . | .
COCCN(Cc1ccc(F)cc1)C(=O)c1cc2ccccc2oc1=O | i | 0.49 | . | .
O=C(O)COc1ccccc1Cc1ccccc1 | i | . | . | .
CC(C)CCN1C(Nc2ccccc2)=NC[C@@H]1Cc1ccccc1 | i | . | . | .
Cc1ccc(NC(=O)C(C)OC(=O)CCN=C2NS(=O)(=O)c3ccccc32)cc1 (stereo not given) | i | 0.64 | . | .
O=C(NCC(c1cccs1)N1CCc2ccccc21)c1ccccc1 (stereo not given) | i | . | . | .
CCOC(=O)c1ccc(N(C(=O)c2ccco2)C(C(=O)NC2CCCC2)c2ccncc2)cc1 (stereo not given) | i | . | . | .
CCc1ccc(/C=C2\Oc3c(ccc(O)c3CN3CCN(CCO)CC3)C2=O)cc1 | i | . | . | .
Cn1c(SCC(=O)Nc2nccs2)nnc1-c1ccco1 | i | . | . | .
Cc1ccc(C(C)NC(=O)C23CC4CC(CC(C4)C2)C3)cc1 (stereo not given) | i | 6* | i | i | CHO-K1 Tl ctr=-4;KCNQ1 pot spec=65*;KCNQ2 pot conf=6.5*;Kir2-1 sel=-22;KCNQ2 W236L pot=i
Cc1ccc(C(=O)Nc2cccc(C(=O)NC3CCCC3)c2)cc1 | i | 0.27 | . | .
Cc1ccc(C)c(Cn2c3ccccc3c3cnn(CC(=O)NCCCN4CCCCC4)c(=O)c32)c1 | i | 0.21 | 60%* | i
C=CCc1cc(Cl)ccc1OCCOCCNC(C)CC (stereo not given) | i | 0.16 | i | i
CC(NCCS(=O)(=O)c1ccc(Cl)cc1)c1cccc(Cl)c1 (stereo not given) | i | 0.87 | 34%* | i
Cc1cc(C)c(C)c(S(=O)(=O)NCC(=O)O)c1C | i | 0.38 | . | .
Cc1cccc2sc(NNC(=O)c3cc(=O)c4ccccc4o3)nc12 | i | 0.27 | . | .
CCn1c(=O)c(C(=O)NCc2ccccn2)c(O)c2ccccc21 | i | 18* | i | i | CHO-K1 Tl ctr=-20;KCNQ1 pot spec=-24;KCNQ2 pot conf=35*;Kir2-1 sel=-53;KCNQ2 W236L pot=i
COc1cccc(CC(=O)Nc2ccc3c(c2)CCC3)c1 | i | 6* | i | i | CHO-K1 Tl ctr=-14;KCNQ1 pot spec=-18;KCNQ2 pot conf=12*;Kir2-1 sel=-30;KCNQ2 W236L pot=i
CN[C@@H]1CC[C@H](c2ccc(Cl)c(Cl)c2)c2ccccc21 | i | . | 47%* | i
O=[N+]([O-])c1ccc2nc(Cl)nc(-c3ccccc3)c2c1 | i | . | . | .
Cc1ccc(Nc2cc(C)nn2-c2nc(C)cc(=O)[nH]2)cc1 | i | 17* | i | 269%* | CHO-K1 Tl ctr=60*;KCNQ1 pot spec=45*;KCNQ2 pot conf=42*;Kir2-1 sel=-30;KCNQ2 W236L pot=i
O=C(N/N=C/c1ccc(-c2ccc(S(=O)(=O)Nc3ncccn3)cc2)o1)c1cc2ccccc2cc1O | i | 5.5* | i | i | CHO-K1 Tl ctr=-2;KCNQ1 pot spec=-30;KCNQ2 pot conf=-7;Kir2-1 sel=-16
COc1ccc(OCCC(=O)OCC(=O)Nc2ccc(S(=O)(=O)N3CCOCC3)cc2)cc1 | i | 0.1 | . | .
COc1cccc2sc(Nc3nnc(-c4cccs4)o3)nc12 | i | 10* | i | 350%* | CHO-K1 Tl ctr=80*;KCNQ1 pot spec=-22;KCNQ2 pot conf=50*;Kir2-1 sel=-19;KCNQ2 W236L pot=i
O=C(C1=C[C@H](c2ccccc2)C[C@H](OCc2ccc(CO)cc2)O1)N1CCN(Cc2ccccc2)CC1 | i | . | . | .
SMILES | KCNQ2 block | KCNQ2 pot | Kir21 confirm | HEK293 ctr | others
COc1nc(SC)nc(Cl)c1Cc1ccc(OC(C)C)cc1 | i | . | . | .
Clc1ccc2c(c1)C(N1CCNCC1)Cc1ccccc1S2 (stereo not given) | -12* | -12 | 32%* | i
O=c1c2ccccc2nc(SCc2ccc([N+](=O)[O-])cc2)n1-c1ccccc1 | i | . | . | .
N=c1c2c(-c3ccccc3)c(-c3ccccc3)n(Cc3ccco3)c2ncn1CCCN1CCOCC1 | i | . | . | .
COc1ccccc1CC1S/C(=N/N=C/c2ccco2)NC1=O (stereo not given) | i | . | . | .
C=CCn1c(NCc2cc(Cl)ccc2O)nc2ccccc21 | i | . | . | .
O=C(O)c1cccc(NC(=O)c2cccc(S(=O)(=O)N3CCc4ccccc4C3)c2)c1 | i | . | . | .
Clc1ccc(-c2nsc(N3CCOCC3)n2)c(Cl)c1 | i | 0.45 | . | .
CC(NC(=O)COc1ccccc1Cl)c1ccccc1 (stereo not given) | i | . | . | .
CCc1c(C)nc(SCC(=O)N2C(C)CCCC2C)[nH]c1=O (stereo not given) | i | 0.11 | . | .
Cc1ccc(OCC(O)Cn2c(=N)n(Cc3ccccc3)c3ccccc32)cc1 (stereo not given) | i | . | 38%* | i
COc1cccc(C(=O)Nc2ccncc2)c1OC | i | 7.2* | i | i | CHO-K1 Tl ctr=-3;KCNQ1 pot spec=-17;KCNQ2 pot conf=-15;Kir2-1 sel=-42
Cc1cc(Cl)ccc1Oc1ccccc1C(=O)CC#N | i | . | . | .
Cc1cc(-c2cc(C(=O)NCc3ccccc3)on2)nc(NCC2CC2)n1 | i | 1 | . | .
O=C(CSc1ccc(Br)cc1)NCC(c1cccs1)N1CCOCC1 (stereo not given) | i | 6.8* | . | . | CHO-K1 Tl ctr=-20;KCNQ1 pot spec=-4;KCNQ2 pot conf=7.9*;Kir2-1 sel=-58;KCNQ2 W236L pot=i
CCOc1cc(/C=C2/C(=O)ON=C2C)cc(Br)c1O | i | 0.24 | . | .
Cc1nc2ccc(Cl)cc2nc1C | i | . | . | .
CCCNC(=S)N1CC2(C)CN(C(=O)C(=O)OCC)CC(C)(C1)C2=O | i | . | . | .
O=c1[nH]cnc2scc(-c3ccc(Br)cc3)c12 | i | 0.84 | . | .
CCOC(=O)CN1C(=O)N[C@@H](c2cccc(F)c2)C(C(=O)OC)=C1C | i | . | i | i
CC1CCC(C(C)C)C(OC(=O)Cn2c(-c3ccccc3)[n+](C)c3ccccc32)C1 (stereo not given) | i | . | 26%* | i
COC(=O)C1=C(C)N(Cc2ccccc2)C(=NCc2ccc(OC)cc2)N[C@H]1c1cccc(F)c1 | i | . | 26%* | i
